# Data: PubChem BioAssay (EPA / NIEHS)
# Results filed as inconclusive are left out. The source made the active and inactive calls. The calls were made as follows: active = hit-call score of the fitted dose curve at least 0.9, where 1 is the maximum; inconclusive = response in the unintended direction; inactive = score below 0.9.
# Biological target: human Serotonin, 5-Hydroxytryptamine Receptor 3 (5HT3), HTR3A (gene 3359) (UniProt P46098)
# Experiment: NVS_LGIC_h5HT3: NovaScreen (NVS) Ligand-Gated Ion Channel Assay for human Serotonin, 5-Hydroxytryptamine Receptor 3 (5HT3) (AID 2283325)
# Method: NVS_LGIC_h5HT3 is a biochemical, single-readout assay that uses extracted gene-proteins from HEK293 in a cell-free assay. Measurements were taken 1 hour after chemical dosing in a 96-well plate.NVS_LGIC_h5HT3 is one of one assay component(s) measured or calculated from the NVS_LGIC_h5HT3 assay. It is designed to make measurements of radioligand binding, a form of binding reporter, as detected with scintillation counting signals by Filter-based radiodetection technology.Data from the assay component NVS_LGIC_h5HT3 was analyzed into 1 assay endpoint. This assay endpoint, NVS_LGIC_h5HT3, was analyzed in the positive analysis fitting direction relative to DMSO as the negative control and baseline of activity. Using a type of binding reporter, loss-of-signal activity can be used to understand changes in the binding as they relate to the gene HTR3A. Furthermore, this assay endpoint can be referred to as a primary readout, because the performed assay has only produced 1 assay endpoint. To generalize the intended target to other relatable targets, this assay endpoint is annotated to the ion channel intended target family, where the subfamily is ligand-gated ion channel.
# Binding assays used specific radioligands (tritiated, iodinated) with non-radioactive competitive displacement ligands in agonist or antagonist protocols (as indicated) and various reference compounds and inhibitors to titrate specific binding to receptors and transporters. Most enzyme assays (CYPs, kinases, phosphatases, proteases, HDACs) used recombinant protein and specific substrates (fluorescence mostly, some colorimetric and radioactive) and inhibitors, followed by a biochemical separation of substrate and product. All assays for the biochemical HTS were initially run in duplicate at a single concentration (10 uM for CYP450 assays and 25 uM for all others). Assay-chemical combinations meeting a pre-defined threshold (e.g., 30% inhibition and other criteria defined below) were then run in singleton concentration-response format with maximum concentration of 20 uM for CYPs and 50 uM for all others. Each assay was run with positive and negative controls, and concurrent controls on every plate. The follow-up (secondary) screen tested active chemical-pairs in concentration series, as well as a few additional assays not tested in the primary screen, some selected negative inactives, and several cases re-run in the concentration series for confirmatory purposes.
# Chain of human Serotonin, 5-Hydroxytryptamine Receptor 3 (5HT3), HTR3A (gene 3359) (P46098 whole entry, looked up): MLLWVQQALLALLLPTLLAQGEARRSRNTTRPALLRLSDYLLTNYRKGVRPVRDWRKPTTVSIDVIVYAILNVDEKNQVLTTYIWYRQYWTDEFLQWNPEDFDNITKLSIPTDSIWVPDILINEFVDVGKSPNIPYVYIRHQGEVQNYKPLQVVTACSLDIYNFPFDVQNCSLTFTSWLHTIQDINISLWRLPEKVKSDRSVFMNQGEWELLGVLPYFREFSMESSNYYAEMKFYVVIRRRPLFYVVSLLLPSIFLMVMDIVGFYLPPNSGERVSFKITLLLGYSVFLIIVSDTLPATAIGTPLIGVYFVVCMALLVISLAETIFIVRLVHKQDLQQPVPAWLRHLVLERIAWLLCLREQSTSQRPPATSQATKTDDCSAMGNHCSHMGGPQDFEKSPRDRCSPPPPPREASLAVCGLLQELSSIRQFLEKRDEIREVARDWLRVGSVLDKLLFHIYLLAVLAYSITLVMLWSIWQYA
SMILES,outcome,AC50
CCCCCCCCCCCC(=O)OC,inactive,–
Cc1ccc(Cl)cc1,–,7.56 µM (active)
NCC1(Cc2noc(=O)[nH]2)CCCCC1,inactive,–
O=C(OCCCCCOC(=O)c1ccccc1)c1ccccc1,–,0.0428 µM (active)
CCCCCCCCCCCCCCCC,inactive,–
COc1cc(S(=O)(=O)O)c(C)cc1N=Nc1c(O)ccc2cc(S(=O)(=O)O)ccc12,–,32.8 µM (active)
CNCc1cc(F)ccc1Oc1ccc(Cl)c(Cl)c1,inactive,–
Oc1ccc2c(c1)OC[C@@H](N1CCC(O)(c3ccc(F)cc3)CC1)[C@H]2O,inactive,–
COc1cc(C=O)ccc1O,–,15 µM (active)
CCOc1ccc2c(c1)C(C)=CC(C)(C)N2,inactive,–
